Results filed as inconclusive are left out. Calls of active or inactive are those of the source. The call rests on the fitted dose curve; in most records, active means well fitted curve in the direction sought with a large enough effect; inconclusive means small, poorly fitted or top-dose-only effect, or another doubt; inactive means no such curve, though single readings can be large; an effect the other way counts as inactive or inconclusive.
Assays:
[1] = qHTS of pediatric cancer cell lines to identify multiple opportunities for drug repurposing: Primary screen for A673 cells (AID 1347092); further: nearly all actives have a fitted effect of over 45% in size
Summary of the method: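 Luminescence from CellTiter-Glo, taken after 15 min at room temperature, served as the proxy for metabolically active cells following 48 h treatment. Both potency and efficacy were taken from curves fitted to the titration data.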

[2] = qHTS of pediatric cancer cell lines to identify multiple opportunities for drug repurposing: Primary screen for SK-N-MC cells (AID 1347093)
Summary of the method: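 Metabolically active cells were quantified by ATP-dependent luminescence (CellTiter-Glo, 15 min at room temperature) following 48 h treatment. Cells had been plated at 500-1,000 per well and settled for 5 h beforehand.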

[3] = qHTS of pediatric cancer cell lines to identify multiple opportunities for drug repurposing: Primary screen for BT-37 cells (AID 1347094)
Summary of the method: (§1)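 Following a 5-hour attachment period, cells at 500-1,000/well received compounds and were cultured for 48 hours. CellTiter-Glo was added and luminescence read to estimate viable, metabolically active cells.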

[4] = qHTS of pediatric cancer cell lines to identify multiple opportunities for drug repurposing: Primary screen for NB-EBc1 cells (AID 1347095)
Summary of the method: as §1

[5] = qHTS of pediatric cancer cell lines to identify multiple opportunities for drug repurposing: Primary screen for U-2 OS cells (AID 1347096); further: nearly all actives have a fitted effect of over 50% in size
Summary of the method: (§2)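 Cells (500-1,000/well) rested 5 h, then received compounds for 48 h; metabolically active cells were measured by CellTiter-Glo luminescence. Final concentrations spanned up to 46 µM (MIPE, 11-point) or 0.59 nM-46 µM (NPC, 8-point) in primary screens, 11-point in follow-ups.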

[6] = qHTS of pediatric cancer cell lines to identify multiple opportunities for drug repurposing: Primary screen for Saos-2 cells (AID 1347097); further: nearly all actives have a fitted effect of over 40% in size
Summary of the method: as §1

[7] = qHTS of pediatric cancer cell lines to identify multiple opportunities for drug repurposing: Primary screen for SK-N-SH cells (AID 1347098); further: nearly all actives have a fitted effect of over 65% in size
Summary of the method: as §2

[8] = qHTS of pediatric cancer cell lines to identify multiple opportunities for drug repurposing: Primary screen for NB1643 cells (AID 1347099); further: nearly all actives have a fitted effect of over 50% in size
Summary of the method: as §1

[9] = qHTS of pediatric cancer cell lines to identify multiple opportunities for drug repurposing: Primary screen for BT-12 cells (AID 1347101); further: nearly all actives have a fitted effect of over 25% in size
Summary of the method: as §2

[10] = qHTS of pediatric cancer cell lines to identify multiple opportunities for drug repurposing: Primary screen for LAN-5 cells (AID 1347100)
Summary of the method: as §2
Potency means the concentration at half of the fitted maximal effect.

Row | Compound | Potency [1] | Potency [2] | Potency [3] | Potency [4] | Potency [5] | Potency [6] | Potency [7] | Potency [8] | Potency [9] | Potency [10]
1 | C[C@H]1COc2c(N3CCN(C)CC3)c(F)cc3c(=O)c(C(=O)O)cn1c23 | inactive | inactive | inactive | inactive | inactive | inactive | inactive | inactive | inactive | –
2 | Cc1onc(-c2ccccc2)c1C(=O)N[C@@H]1C(=O)N2[C@@H](C(=O)O)C(C)(C)S[C@@H]12 | inactive | inactive | inactive | inactive | inactive | inactive | inactive | – | inactive | inactive
3 | Cc1cc(-c2nnc3n2CCCCC3)c(C)n1-c1ccccc1 | inactive | inactive | inactive | inactive | inactive | inactive | inactive | inactive | inactive | inactive
4 | NC(=O)N1CCC(CC(=O)N2CCC([C@H]3c4ncc(Br)cc4CCc4cc(Cl)cc(Br)c43)CC2)CC1 | 14.8 µM (active) | 14.8 µM (active) | 19.3 µM (active) | 13.2 µM (active) | – | 18.7 µM (active) | – | – | 21.7 µM (active) | 7.43 µM (active)
5 | C[C@]12CC[C@@H]3c4ccc(O)cc4CC[C@H]3[C@H]1CC[C@H]2O | 2.96 µM (active) | 10.5 µM (active) | 27.3 µM (active) | 9.35 µM (active) | – | 16.6 µM (active) | – | 4.18 µM (active) | – | 9.35 µM (active)
6 | FC(F)(F)c1ccc(Nc2nc3ccc(Oc4ccnc(-c5ncc(C(F)(F)F)[nH]5)c4)cc3[nH]2)cc1 | 14.8 µM (active) | 4.18 µM (active) | 13.7 µM (active) | 20.9 µM (active) | – | 7.43 µM (active) | 5.41 µM (active) | 16.6 µM (active) | – | –
7 | Cc1ccccc1C(=O)Nc1ccc(C(=O)N2CCCC(O)c3cc(Cl)ccc32)c(C)c1 (stereo not drawn) | inactive | inactive | inactive | inactive | inactive | – | inactive | inactive | inactive | –
8 | CCOc1cc2ncc(C#N)c(Nc3ccc(OCc4ccccn4)c(Cl)c3)c2cc1NC(=O)C=CCN(C)C | 0.0743 µM (active) | 0.105 µM (active) | 1.09 µM (active) | 0.332 µM (active) | – | 1.18 µM (active) | 0.121 µM (active) | 0.59 µM (active) | – | 1.48 µM (active)
9 | CCc1nc(-c2cccc(C)c2)c(-c2ccnc(NC(=O)c3ccccc3)c2)s1 | 23.5 µM (active) | 29.6 µM (active) | 27.3 µM (active) | 20.9 µM (active) | – | 16.6 µM (active) | inactive | 18.7 µM (active) | – | –
10 | C=Cc1c(C)c2cc3nc(cc4[nH]c(cc5nc(cc1[nH]2)C(C)=C5CCC(=O)O)c(CCC(=O)OC)c4C)[C@@]1(C)C3=CC=C(C(=O)OC)[C@H]1C(=O)OC | 0.0372 µM (active) | 0.059 µM (active) | 0.0769 µM (active) | – | 0.372 µM (active) | 4.69 µM (active) | 0.121 µM (active) | – | – | –
11 | C[C@H](NCc1ccc2c(c1)nc(NC(=O)c1ccc(-c3cn[nH]c3)s1)n2CCc1ccccc1)C(C)(C)C | 0.743 µM (active) | 1.66 µM (active) | 1.37 µM (active) | 1.87 µM (active) | – | 1.18 µM (active) | 3.04 µM (active) | 1.18 µM (active) | 2.43 µM (active) | 0.833 µM (active)
12 | CNC(=O)c1cccc(-c2ccc3c(N4CCOC[C@H]4C)nc(N4CCOC[C@H]4C)nc3n2)c1 | 0.148 µM (active) | 0.0148 µM (active) | 0.122 µM (active) | 0.132 µM (active) | – | 0.833 µM (active) | – | – | – | –
13 | COc1cc(C=CC(=O)CC(=O)C=Cc2ccc(O)c(OC)c2)ccc1O | 6.79 µM (active) | 5.4 µM (active) | 31.4 µM (active) | 38.2 µM (active) | – | 30.3 µM (active) | – | 12.1 µM (active) | 44.4 µM (active) | 9.59 µM (active)
14 | CC(=O)O[C@]1(C(C)=O)CC[C@H]2[C@@H]3C=C(C)C4=CC(=O)CC[C@]4(C)[C@@H]3CC[C@@]21C | 2.35 µM (active) | 2.09 µM (active) | 4.32 µM (active) | 2.35 µM (active) | – | 11.8 µM (active) | 3.04 µM (active) | 2.64 µM (active) | 15.3 µM (active) | 5.9 µM (active)
15 | CCCCCCCCc1ccc(CCC(N)(CO)CO)cc1 | 4.69 µM (active) | 1.87 µM (active) | 21.7 µM (active) | 16.6 µM (active) | – | 18.7 µM (active) | 34.1 µM (active) | 18.7 µM (active) | 21.7 µM (active) | 26.4 µM (active)
